# The whole screen tested about 290,000 compounds, of which about 670 (0.23%) were called active. For the sample, actives were picked, then their nearest neighbours and some compounds at random. Values without a mark were called inactive.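 Rule for the calls: active = inhibition above a per-plate limit of that plate's mean compound inhibition plus 3 SD (cut at about 60% in these data); inactive = the rest.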
# Assay: suppression of KLF5 promoter-driven luciferase – DLD-1 cells, luminescence, primary screen (AID 1700);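 note: 0% = DMSO wells and 100% = LY294002 at 200 µM; higher means less KLF5 promoter-driven luciferase light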
# Conditions: DLD-1 KLF5 promoter-luciferase reporter, at 5 µM, hits give high values
row,Compound,inhibition
1,CN1CCN(C(=O)CCc2nc(-c3ccc(Cl)cc3)no2)CC1,-29.1%
2,CCOC(=O)c1cnc(-n2nc(C)cc2C)nc1Nc1cccc(C(C)=O)c1,-11.5%
3,CCN(CC)N=Nc1cccc(NC(C)=O)c1,-51.2%
4,O=C(NC(Nc1nc2ccc([N+](=O)[O-])cc2s1)(C(F)(F)F)C(F)(F)F)c1ccccc1,67.7% (active)
5,Cn1cc(C(=O)c2ccc(Cl)cc2Cl)cc1C(=O)NN,-35.5%
6,Cc1c(CC(=O)NCC(=O)NCC(=O)O)c(=O)oc2cc3oc4c(c3cc12)CCCC4,-28.3%
7,CC1CCN(C(=O)Cn2nnnc2CN2CCOCC2)CC1,-8.54%
8,Cc1ccc(-c2csc(NC3OC(=O)c4ccccc43)n2)cc1 (stereo not given),9.97%
9,CC(C)C(C)NC(=O)COc1nc2ccccc2nc1N(C)C1CCCCC1 (stereo not given),-6.02%
10,N#Cc1ccc(C(=O)Nc2nc(-c3cccs3)c(C(=O)C(F)(F)F)s2)cc1,16.3%
11,CCOC(=O)c1sc(NC(=O)c2ccncc2)nc1C,-25.1%
12,CCN(CC)S(=O)(=O)c1ccc(N2CC(C(=O)NCc3cccnc3)CC2=O)cc1 (stereo not given),-14.9%
13,O=C(c1cc(-c2ccc(Cl)cc2)on1)N1CCN(c2ccccc2)CC1,-69.1%
14,CC(=O)N1CC(=O)N(CC(=O)Nc2ccc(Br)cc2)C1=S,-0.85%
15,COc1cc(NC(=O)C2=C(C)OCCS2)c(Cl)cc1C(=O)NCCN1CCN(C)CC1,-25.5%
16,COc1ccc(S(=O)(=O)N(CC(=O)N/N=C/c2ccc(C(=O)O)cc2)Cc2ccccc2)cc1OC,5.79%
17,Cc1cccc(CN2CCC(n3nccc3NC(=O)c3ccccc3C)CC2)n1,-34.2%
18,O=C(CCn1nnnc1CN1CCOCC1)N1CCC(c2ccccc2Cl)C1 (stereo not given),-1.39%
19,CCOC(=O)CSC1=C(C#N)C(c2ccco2)C(C(=O)OCc2ccccc2)=C(C)N1 (stereo not given),-11.8%
20,Cc1ccc(CNS(=O)(=O)c2ccc3c(c2)N(C)CCO3)cc1,-12.4%

# From PubChem BioAssay AID1700 (The Scripps Research Institute Molecular Screening Center, 2009)
